# According to paper PMC12864922, “TDP-43 directly inhibits mRNA accumulation in neurites through modulation of mRNA stability”:
# The full ranking holds about 9,900 sequences; the median of “r (bound/input frequency ratio)” is about 0.7, and the highest 2% start at about 6.5. The list comes from a sample in which the highest values are over-represented; it also holds similar and randomly drawn sequences.
# B1: ENSMUSG00000029636.77|Wasf3 (ssRNA)
# RNA: GGGAGUUCUACAGUCCGACGAUCGCUUCGAUAUCCGCAUGCUAAAGAUCACUGGCUGUGUGUCUCAGUGAUGUCUUCCAACCAGUGGGUGAUACGUUUUCCUGUUUCUUCCCUUUGCAAAUUGAAUUCCAGGUAGAUAUGGUUGUAGAGGGGAAAGUUUAACAAAUCAGAAUGAAAUGUUUGUCUGUUUGCACACUGGGCCUGGUGGCCUCCAAGGAAAUGUGUACGAUCGUUUGCUUUCUCUAUCUUGGCGCUUGCAACCGAGAGCGGCCAUUUUUAUGAGGGGAGCCCUGUGGGUACUCAUCUCUUGCGGUCGCACUAGUGUGGAAUUCUCGGGUGUCAAGG
# B2: ENSMUSG00000090935.714|Synj2bp (ssRNA)
# RNA: GGGAGUUCUACAGUCCGACGAUCGCUUCGAUAUCCGCAUGCUAAGAGCUCUGCUCUCUGAGCAUCUGCCCCAGAUACAGAGGCAGAGUAUGAAGUGGAACAUUGUUUUAUUCCUAGGUGCUCAGGACAGACUGAUCAACCUCCAGUAACAUAUGUGGUUAGUAAGUGCUUCAGCUUGUGUAGCCAUUAAUAACCAAGUCAUAGGAUUGUGAAUCUAAAAUACUCCUGGGUAAAAUUUGUAUUAGAAUGGAAAAAAAAAUGAGGGUCAGAAAGGUGAGCUAACUUCAAGUUAGAUACUCCCCUCCUCUUGCGGUCGCACUAGUGUGGAAUUCUCGGGUGUCAAGG
# B3: ENSMUSG00000061578.632|Ksr2|56:60;95:99 (ssRNA)
# RNA: GGGAGUUCUACAGUCCGACGAUCGCUUCGAUAUCCGCAUGCUAUAGAGGGGACGGACAGCUCCCUGACCCUGGAUGGCCAGGAAUGGUGCUAGCUAGGCACACAGCCAAGCCCUUGAGGCUACUGUGAGUUAUGAGAACACACCAACCCUCAGCCCACAGACUGCAUAUGCCCCAGGACAGCUGUGAAGGUGACCCAAUACAAAAUCGUAAACUAACUUAAAACCAUUAAGGGUUUUUGUUUUGUUGUUGUUUGCUGGCUUUUUGUUUUUUGGGUUGGUUUUCUUUUUCUUUCUUUCUUUUUUCUCUUGCGGUCGCACUAGUGUGGAAUUCUCGGGUGUCAAGG
# B4: ENSMUSG00000029636.430|Wasf3 (ssRNA)
# RNA: GGGAGUUCUACAGUCCGACGAUCGCUUCGAUAUCCGCAUGCUAGUGGAUACAUGGAUGAGUGGAUGGGUGGAUUGGUGGGUGAGUGGAUAGGUGAAUGGAUGAUAGGUGGUGGAUGGUUGAGUGGGUGGAUUCAUGAUGGAUGGAUGGAUGGAUGGAUGGAUGGAUGGAUGGAUGAGUGGAUGGAUAAUAGGUUGAUGGGUGGAUAGGUAGAUGAGUGAAUAGAUAGAUAUAGAUCAGUGGGAGGAUUGGAAAGUAGGUGAAUGAAUGGAUGGCAGAUAGAUGGAUCAAUUACAGAUGGAUGGCUCUUGCGGUCGCACUAGUGUGGAAUUCUCGGGUGUCAAGG
# B5: ENSMUSG00000029636.428|Wasf3 (ssRNA)
# RNA: GGGAGUUCUACAGUCCGACGAUCGCUUCGAUAUCCGCAUGCUAGUGGAUGGGUGGGUGGAUACAUGGAUGAGUGGAUGGGUGGAUUGGUGGGUGAGUGGAUAGGUGAAUGGAUGAUAGGUGGUGGAUGGUUGAGUGGGUGGAUUCAUGAUGGAUGGAUGGAUGGAUGGAUGGAUGGAUGGAUGGAUGAGUGGAUGGAUAAUAGGUUGAUGGGUGGAUAGGUAGAUGAGUGAAUAGAUAGAUAUAGAUCAGUGGGAGGAUUGGAAAGUAGGUGAAUGAAUGGAUGGCAGAUAGAUGGAUCAAUUCUCUUGCGGUCGCACUAGUGUGGAAUUCUCGGGUGUCAAGG
# B6: ENSMUSG00000029636.427|Wasf3 (ssRNA)
# RNA: GGGAGUUCUACAGUCCGACGAUCGCUUCGAUAUCCGCAUGCUAAGCUAGGUGGAUGGGUGGGUGGAUACAUGGAUGAGUGGAUGGGUGGAUUGGUGGGUGAGUGGAUAGGUGAAUGGAUGAUAGGUGGUGGAUGGUUGAGUGGGUGGAUUCAUGAUGGAUGGAUGGAUGGAUGGAUGGAUGGAUGGAUGGAUGAGUGGAUGGAUAAUAGGUUGAUGGGUGGAUAGGUAGAUGAGUGAAUAGAUAGAUAUAGAUCAGUGGGAGGAUUGGAAAGUAGGUGAAUGAAUGGAUGGCAGAUAGAUGGACUCUUGCGGUCGCACUAGUGUGGAAUUCUCGGGUGUCAAGG
# B7: ENSMUSG00000042529.153|Kcnj12 (ssRNA)
# RNA: GGGAGUUCUACAGUCCGACGAUCGCUUCGAUAUCCGCAUGCUAAUAGGAAACACCAGAGUGGGUGCUUCUUAGAAAAGGACACUCAGGAAAUUAGUAUGGGGUCUGGGUCCCACAUCCCCAGGAAGUGGGUCAGCCCCACGUCCCCCGCUGGACUCACAGCUUGAGUUGUGCCUUAGAGACUCUGGUUGUCUGGCUUCCGUCAUUUCUGGUUUUCUCAGACUUGUUUAAUCUUUCCCUACUGCCCUAAGUCCACUCAUGAAGCUCCCCAGGCCCUUCUGAGAUUGCAGAGGCUGCUUGCUCAUCUCUUGCGGUCGCACUAGUGUGGAAUUCUCGGGUGUCAAGG
# B8: ENSMUSG00000058297.10|Spock2 (ssRNA)
# RNA: GGGAGUUCUACAGUCCGACGAUCGCUUCGAUAUCCGCAUGCUAGGAGGGUGAGGCGGGUGAGGCAGAUGAUGGAGGCUACAUCUGGUAGAUAGCCCUCGACGGCCUCGGCAGGCCAGGGUGCCGACGGCCAGAAAGACAGGCCAGAAGAGACCUGGACAACAGCAGGCAACUUAGCAAAUGGAUCCGGAAGUCAGUGCGGAGGACCCUGGCUCCAGUGGGGGAGGACUGGGGAGUGUGGCUUGUGUGUAUGUGUGAUAUGAGAUGUGUGUGUAUGAUGUGAGAUGUGAGUGUGUGAUGUGAGACUCUUGCGGUCGCACUAGUGUGGAAUUCUCGGGUGUCAAGG
# B9: ENSMUSG00000058297.4|Spock2 (ssRNA)
# RNA: GGGAGUUCUACAGUCCGACGAUCGCUUCGAUAUCCGCAUGCUAGGAGACAGAAGAGGCAGGGGAGGAGGCCGAGGAGGAGGAGGGUGAGGCGGGUGAGGCAGAUGAUGGAGGCUACAUCUGGUAGAUAGCCCUCGACGGCCUCGGCAGGCCAGGGUGCCGACGGCCAGAAAGACAGGCCAGAAGAGACCUGGACAACAGCAGGCAACUUAGCAAAUGGAUCCGGAAGUCAGUGCGGAGGACCCUGGCUCCAGUGGGGGAGGACUGGGGAGUGUGGCUUGUGUGUAUGUGUGAUAUGAGAUGUGCUCUUGCGGUCGCACUAGUGUGGAAUUCUCGGGUGUCAAGG
# B10: ENSMUSG00000058297.7|Spock2 (ssRNA)
# RNA: GGGAGUUCUACAGUCCGACGAUCGCUUCGAUAUCCGCAUGCUAGGAGGAGGCCGAGGAGGAGGAGGGUGAGGCGGGUGAGGCAGAUGAUGGAGGCUACAUCUGGUAGAUAGCCCUCGACGGCCUCGGCAGGCCAGGGUGCCGACGGCCAGAAAGACAGGCCAGAAGAGACCUGGACAACAGCAGGCAACUUAGCAAAUGGAUCCGGAAGUCAGUGCGGAGGACCCUGGCUCCAGUGGGGGAGGACUGGGGAGUGUGGCUUGUGUGUAUGUGUGAUAUGAGAUGUGUGUGUAUGAUGUGAGAUGCUCUUGCGGUCGCACUAGUGUGGAAUUCUCGGGUGUCAAGG
# B11: ENSMUSG00000058297.8|Spock2 (ssRNA)
# RNA: GGGAGUUCUACAGUCCGACGAUCGCUUCGAUAUCCGCAUGCUAGGCCGAGGAGGAGGAGGGUGAGGCGGGUGAGGCAGAUGAUGGAGGCUACAUCUGGUAGAUAGCCCUCGACGGCCUCGGCAGGCCAGGGUGCCGACGGCCAGAAAGACAGGCCAGAAGAGACCUGGACAACAGCAGGCAACUUAGCAAAUGGAUCCGGAAGUCAGUGCGGAGGACCCUGGCUCCAGUGGGGGAGGACUGGGGAGUGUGGCUUGUGUGUAUGUGUGAUAUGAGAUGUGUGUGUAUGAUGUGAGAUGUGAGUGCUCUUGCGGUCGCACUAGUGUGGAAUUCUCGGGUGUCAAGG
# B12: ENSMUSG00000058297.8|Spock2|203:207;211:224;233:244 (ssRNA)
# RNA: GGGAGUUCUACAGUCCGACGAUCGCUUCGAUAUCCGCAUGCUAGGCCGAGGAGGAGGAGGGUGAGGCGGGUGAGGCAGAUGAUGGAGGCUACAUCUGGUAGAUAGCCCUCGACGGCCUCGGCAGGCCAGGGUGCCGACGGCCAGAAAGACAGGCCAGAAGAGACCUGGACAACAGCAGGCAACUUAGCAAAUGGAUCCGGAAGUCAGUGCGGAGGACCCUGGCUCCAGUGGGGGAGGACUGGGGACACACGCUACACACAUACACACAUAUGAGAACACACACAUACAUGUGAGAUGUGAGUGCUCUUGCGGUCGCACUAGUGUGGAAUUCUCGGGUGUCAAGG
# B13: ENSMUSG00000058297.9|Spock2 (ssRNA)
# RNA: GGGAGUUCUACAGUCCGACGAUCGCUUCGAUAUCCGCAUGCUAGGAGGAGGAGGGUGAGGCGGGUGAGGCAGAUGAUGGAGGCUACAUCUGGUAGAUAGCCCUCGACGGCCUCGGCAGGCCAGGGUGCCGACGGCCAGAAAGACAGGCCAGAAGAGACCUGGACAACAGCAGGCAACUUAGCAAAUGGAUCCGGAAGUCAGUGCGGAGGACCCUGGCUCCAGUGGGGGAGGACUGGGGAGUGUGGCUUGUGUGUAUGUGUGAUAUGAGAUGUGUGUGUAUGAUGUGAGAUGUGAGUGUGUGAUCUCUUGCGGUCGCACUAGUGUGGAAUUCUCGGGUGUCAAGG
# B14: ENSMUSG00000058297.1|Spock2 (ssRNA)
# RNA: GGGAGUUCUACAGUCCGACGAUCGCUUCGAUAUCCGCAUGCUAGGAGGAUGAGGAAGAAAAGGAGACAGAAGAGGCAGGGGAGGAGGCCGAGGAGGAGGAGGGUGAGGCGGGUGAGGCAGAUGAUGGAGGCUACAUCUGGUAGAUAGCCCUCGACGGCCUCGGCAGGCCAGGGUGCCGACGGCCAGAAAGACAGGCCAGAAGAGACCUGGACAACAGCAGGCAACUUAGCAAAUGGAUCCGGAAGUCAGUGCGGAGGACCCUGGCUCCAGUGGGGGAGGACUGGGGAGUGUGGCUUGUGUGUACUCUUGCGGUCGCACUAGUGUGGAAUUCUCGGGUGUCAAGG
# B15: ENSMUSG00000058297.6|Spock2 (ssRNA)
# RNA: GGGAGUUCUACAGUCCGACGAUCGCUUCGAUAUCCGCAUGCUAGGCAGGGGAGGAGGCCGAGGAGGAGGAGGGUGAGGCGGGUGAGGCAGAUGAUGGAGGCUACAUCUGGUAGAUAGCCCUCGACGGCCUCGGCAGGCCAGGGUGCCGACGGCCAGAAAGACAGGCCAGAAGAGACCUGGACAACAGCAGGCAACUUAGCAAAUGGAUCCGGAAGUCAGUGCGGAGGACCCUGGCUCCAGUGGGGGAGGACUGGGGAGUGUGGCUUGUGUGUAUGUGUGAUAUGAGAUGUGUGUGUAUGAUGUCUCUUGCGGUCGCACUAGUGUGGAAUUCUCGGGUGUCAAGG
# B16: ENSMUSG00000058297.9|Spock2|197:201;205:218;227:238;252:258 (ssRNA)
# RNA: GGGAGUUCUACAGUCCGACGAUCGCUUCGAUAUCCGCAUGCUAGGAGGAGGAGGGUGAGGCGGGUGAGGCAGAUGAUGGAGGCUACAUCUGGUAGAUAGCCCUCGACGGCCUCGGCAGGCCAGGGUGCCGACGGCCAGAAAGACAGGCCAGAAGAGACCUGGACAACAGCAGGCAACUUAGCAAAUGGAUCCGGAAGUCAGUGCGGAGGACCCUGGCUCCAGUGGGGGAGGACUGGGGACACACGCUACACACAUACACACAUAUGAGAACACACACAUACAUGUGAGAUGUGACACACACAUCUCUUGCGGUCGCACUAGUGUGGAAUUCUCGGGUGUCAAGG
# Biological target: TDP-43 (Homo sapiens, UniProt Q13148 1-414)
# Sequence (Q13148 whole entry): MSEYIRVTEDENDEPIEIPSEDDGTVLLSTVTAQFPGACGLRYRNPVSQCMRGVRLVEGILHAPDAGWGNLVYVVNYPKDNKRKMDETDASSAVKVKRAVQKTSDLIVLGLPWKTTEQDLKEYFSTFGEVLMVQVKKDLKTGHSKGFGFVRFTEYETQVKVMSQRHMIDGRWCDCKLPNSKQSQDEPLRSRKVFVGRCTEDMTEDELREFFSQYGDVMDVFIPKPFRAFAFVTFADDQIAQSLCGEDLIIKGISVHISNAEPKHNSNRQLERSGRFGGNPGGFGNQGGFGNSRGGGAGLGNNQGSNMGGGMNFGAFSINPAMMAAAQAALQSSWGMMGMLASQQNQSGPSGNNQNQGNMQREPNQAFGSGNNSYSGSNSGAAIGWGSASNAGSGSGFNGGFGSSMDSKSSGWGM
# Assay: RNA Bind-n-Seq with designed 260-mer pool; 25 mM Tris-HCl, 150 mM KCl, 3 mM MgCl2, BSA (printed 500 mg/mL), 20 units/mL SUPERase IN; pH not stated; 500 nM RNA pool, 1 h, 4 C; TDP-43 5, 50, 500 nM; high values mean tight binding
# Details: protein: recombinant; tags: SBP (GST cleaved off with PreScission; pGEX-GST-SBP)
# Method in brief: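 An in vitro-transcribed pool of 260-nt 3′ UTR oligos (500 nM) was incubated for 1 h at 4 °C with recombinant SBP-tagged TDP-43 at 5, 50 or 500 nM held on streptavidin beads. The buffer contained 25 mM Tris-HCl, 150 mM KCl, 3 mM MgCl2, BSA and SUPERase IN. Biotin-eluted bound RNA was sequenced, and binding, R, is each oligo's normalized read abundance in the bound sample over that in input.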
row,Binder,binding signal
1,B1,4.99 R (bound/input frequency ratio)
2,B2,1.22 R (bound/input frequency ratio)
3,B3,0.54 R (bound/input frequency ratio)
4,B4,4.31 R (bound/input frequency ratio)
5,B5,8.28 R (bound/input frequency ratio)
6,B6,4.15 R (bound/input frequency ratio)
7,B7,0.587 R (bound/input frequency ratio)
8,B8,6.91 R (bound/input frequency ratio)
9,B9,6.81 R (bound/input frequency ratio)
10,B10,5.88 R (bound/input frequency ratio)
11,B11,6.51 R (bound/input frequency ratio)
12,B12,2.32 R (bound/input frequency ratio)
13,B13,5.99 R (bound/input frequency ratio)
14,B14,3.54 R (bound/input frequency ratio)
15,B15,4.92 R (bound/input frequency ratio)
16,B16,2.81 R (bound/input frequency ratio)
